This note sets out measurements from PubChem BioAssay (NCATS).

Each structure is given as a SMILES string. Results filed as inconclusive are left out. Calls of active or inactive are those of the source. Unless noted, the call rests on the fitted dose curve; in most records, active means well fitted curve in the direction sought with a large enough effect; inconclusive means small, poorly fitted or top-dose-only effect, or another doubt; inactive means no such curve, though single readings can be large; an effect the other way counts as inactive or inconclusive.

The target in test [1] is Ubiquitin carboxyl-terminal hydrolase 2 (Homo sapiens) (UniProt O75604). As to the kind of experiment: qHTS Validation Assay for Inhibitors of Ubiquitin-specific Protease USP2a Using CHOP2 as the Reporter (AID 463106). The gist of the method: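 USP2 core (10 nM final) was preincubated with compound 30 min at RT in pH 8.0 Tris/CaCl2/beta-ME/CHAPS buffer. Ub-CHOP2 and reporter substrate (25 nM final each) were then added, with fluorescence (Ex 485/Em 531) read after 60 min. Data were normalized to NEM full inhibition and fitted to concentration-response curves.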
A general note: In qHTS, concentration-response curves come from the screen itself.

For test [2], the target named is DNA polymerase III PolC-type (Bacillus subtilis (strain 168)) (UniProt P13267). The test can be described thus: qHTS Validation Assay for the Inhibitors of DNA Replication in Gram-Positive Bacteria (AID 485295).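 Further: reconstituted holoenzyme with PolC plus beta clamp SSB and primase; PicoGreen fluorescence of double-stranded DNA made on primed circular M13 template; series mostly up to about 57 µM.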 The gist of the method: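 Primed replication of single-stranded M13Gori by a four-protein B. subtilis holoenzyme is measured at room temperature. Double-stranded product is quantified by PicoGreen fluorescence after an EDTA stop; inhibition is scaled between DMSO and EDTA controls.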

The target in test [3] is Tumor susceptibility gene 101 protein (Homo sapiens) (UniProt Q99816). The test can be described thus: qHTS Validation Assay for Iinhibitors of HIV-1 Budding by Blocking the Interaction of PTAP/TSG101 (AID 485342; calls by dose curve). The gist of the method:
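Fluorescence anisotropy measured PTAP-Tsg101 interaction. Final concentrations were 10 uM protein domain and 50 nM labeled peptide, equilibrated 20 min at room temperature.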

Test [4] is described as follows: qHTS Validation Assay to Find Inhibitors of Chronic Active B-Cell Receptor Signaling (AID 485345; active means well fitted curve in the direction sought with a large enough effect in the main read-out, with a control signal flat, not every such curve was filed as active). The gist of the method: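 TMD8 ABC-DLBCL cells stably carrying doxycycline-inducible IkappaBalpha–green luciferase fusion plus unfused red luciferase; compounds 46 uM to 3 nM, 4 h at 37C with doxycycline. Corrected green/red luminescence ratio normalized to 10 uM MG-132 and basal cell wells; curves fitted.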

For test [5], the target named is Beta-2 adrenergic receptor (Homo sapiens) (UniProt P07550). The test can be described thus: qHTS validation assay of beta-arrestin-biased ligands of beta2-adrenergic receptor (AID 485366). In a few lines:
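Luminescence from a tTA-responsive luciferase, induced when recombinant beta-arrestin is recruited to recombinant beta2-AR, served as the agonism signal. Cells were exposed to compound for 18 hr at 37 degrees C; titrations spanned up to 46 microM.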

In test [6] the target is ATP-dependent 6-phosphofructokinase (Trypanosoma brucei brucei) (UniProt O15648). As to the kind of experiment: qHTS Validation Assay to Find Inhibitors of T. brucei phosphofructokinase (AID 485368). The gist of the method: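 Activity was normalized between 1x (1.25 nM) PFK wells as no inhibition and enzyme-free wells as full inhibition, from luminescence after ADP-Glo detection of ADP made from 0.5 mM F6P and 0.1 mM ATP over 45 min.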

Test [7] is described as follows: Quantitative high throughput screen for delayed death inhibitors of the malarial parasite plastid, 96 hour incubation (AID 488745). Further: nearly all actives have a fitted effect of over 70% in size. Further: potency means the concentration at half of the fitted maximal effect. In a few lines:
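Luciferase-expressing P. falciparum in erythrocytes (2% hematocrit, 0.1% parasitemia) incubated with compound for 96 h at 37 C, 5% CO2, in RPMI 1640 with 0.5% Albumax. Growth inhibition read as decreased luminescence.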

Test [8] in a line: Quantitative high throughput screen for delayed death inhibitors of the malarial parasite plastid, 48 hour incubation (AID 488752). Further: nearly all actives have a fitted effect of over 65% in size. Further: potency means the concentration at half of the fitted maximal effect. In a few lines:
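Erythrocytes infected with firefly luciferase-expressing P. falciparum (2% hematocrit, 0.1% parasitemia) cultured with compound for 48 h at 37 C, 5% CO2, in RPMI 1640/0.5% Albumax. Growth inhibition read as loss of luminescence.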

Test [9] has as its target Thioredoxin reductase 1, cytoplasmic (Rattus norvegicus) (UniProt O89049). As to the kind of experiment: qHTS Assay for Substrates of Mammalian Selenoprotein Thioredoxin Reductase 1 (TrxR1) (AID 488772).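 Further: NADPH fluorescence in the first read after selenite addition and not the 8 min delta; series mostly up to about 57 µM; a drop in NADPH fluorescence below the no-compound background marks a TrxR1 substrate.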 In a few lines: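 Quantitative HTS in Tris-HCl buffer at pH 7.5 with EDTA and Tween-20, using rat TrxR1, 400 uM NADPH and 400 uM selenite (final). A fall in initial NADPH fluorescence relative to background marked substrate behaviour.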

Test [10] shares this target. The test can be described thus: qHTS Assay for Inhibitors of Mammalian Selenoprotein Thioredoxin Reductase 1 (TrxR1) (AID 488773).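 Further: drop in NADPH fluorescence over an 8 min run after selenite addition; series mostly up to about 57 µM; nearly all actives have a fitted effect of over 40% in size.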 The note with it: Potency: inhibition. In a few lines:
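Steps: enzyme (90 nM) plus NADPH (400 uM final), 5 min at ~22 deg C; compound added, 15 min; selenite (400 uM final) added; fluorescence followed for 8 min. Concentration-response curves derived from the normalized delta values.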

In test [11] the target is Flap endonuclease 1 (Homo sapiens) (UniProt P39748). As to the kind of experiment: qHTS Validation Assay for the Inhibitors of Human Flap endonuclease 1 (FEN1) (AID 488816). The gist of the method:
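Human FEN1 (10 nM) preincubated 15 min at room temperature with compounds, then flap DNA substrate added at 50 nM final. Fluorescence read at 0 and 15 min; concentration-response fitted with four-parameter Hill equation.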

For test [12], the target named is M-phase phosphoprotein 8 (Homo sapiens) (UniProt Q99549). The test can be described thus: qHTS Validation Assay for Inhibitors for MPP8 Chromodomain Interactions with Methylated Histone Tails (AID 488949).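 Further: AlphaScreen signal from MPP8 chromodomain bound to biotinylated H3K9me3 peptide; top concentration of the series differs between compounds; nearly all actives have a fitted effect of over 55% in size.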 In a few lines:
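Disruption of the preformed MPP8–trimethyl-H3K9 peptide complex (both 50 nM, 30 min, RT) is measured after 30 min compound exposure, using AlphaScreen proximity beads; aurintricarboxylic acid titration serves as plate control.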

Test [13] deals with Chromobox protein homolog 1 (Homo sapiens) (UniProt P83916). The test can be described thus: qHTS Validation Assay for Inhibitors of HP1-beta Chromodomain Interactions with Methylated Histone Tails (AID 488953). Further: nearly all actives have a fitted effect of over 50% in size. Further: potency means the concentration at half of the fitted maximal effect. In a few lines:
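HP1-beta (50 nM) preformed 30 min with biotinylated H3(1-18)K9me3 peptide (50 nM) in PBS pH 7.4, 0.01% Tween-20. Compounds added for 30 min at room temperature. Complex disruption read by AlphaScreen with streptavidin donor/nickel chelate acceptor beads (10 ug/mL each).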

The target of test [14] is Methanococcus maripaludis chaperonin (MmCpn) (UniProt Q6LX38). As to the kind of experiment: High-Throughput Screening for Modulators of Cytosolic Chaperonin Activity: MmCpn Primary Screen (AID 488978).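 Further: 50 nM MmCpn enzyme hydrolysing 30 µM ATP at 37 °C.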 The gist of the method:
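Measures ATPase turnover of the M. maripaludis chaperonin (50 nM final) against 30 uM ATP over 10 min at 37C, with compound added 5 min beforehand at room temperature. ADP is quantified by HTRF immunodetection.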

In test [15] the target is Transient receptor potential cation channel subfamily V member 1 (Homo sapiens) (UniProt Q8NER1). The test can be described thus: HTS Assay for Compounds that Act as Enhancers of the Vanilloid Receptor 1 (AID 488979). The gist of the method:
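TRPV1 cells loaded with Fluo-8 calcium dye; compound added and Ca2+ signal (ex 480/em 520 nm) followed 3 min, then capsaicin at EC20 added and read 2 more min to detect enhancement.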

Test [16] addresses Thyrotropin receptor (Homo sapiens) (UniProt P16473). As to the kind of experiment: qHTS Assay for Antagonists of the Thyroid Stimulating Hormone Receptor (AID 488980). Further: series mostly up to about 58 µM. In a few lines:
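Cells expressing human TSHR (HEK293) are dispensed in HBSS/HEPES containing 70 uM RO 20-1724, compound is added, then TSH at EC80 (4 nM final). Antibody in lysis buffer follows, 30 minutes at room temperature before HTRF detection.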

For test [17], the target named is D(1A) dopamine receptor (Homo sapiens) (UniProt P21728). As to the kind of experiment: HTS Assay for Allosteric Agonists of the Human D1 Dopamine Receptor: Primary Screen for Agonists (AID 488981). In a few lines: (§1)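 Tetracycline-induced HEK293 Trex D1 cells with forced coupling to calcium, loaded with no-wash calcium dye; kinetic fluorescence read 180 s after compound addition for agonism, then a further 180 s after an EC20 dopamine challenge for potentiation.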

For test [18] the target is unchanged. As to the kind of experiment: HTS Assay for Allosteric Agonists of the Human D1 Dopamine Receptor: Primary Screen for Potentiators (AID 488982). The gist of the method:
as §1

Test [19] has the same target. As to the kind of experiment: HTS Assay for Allosteric Agonists of the Human D1 Dopamine Receptor: Primary Screen for Antagonists (AID 488983).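 Further: calcium flux response to an EC80 dopamine challenge measured with no-wash dye; nearly all actives have a fitted effect of over 65% in size.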 The gist of the method: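 Tetracycline-induced HEK293 T-REx D1 line, force-coupled to calcium flux, read with no-wash calcium dye. Compound added after 10 s baseline, read 180 s for agonism, then EC80 dopamine added and read a further 180 s.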

M-phase phosphoprotein 8 (Homo sapiens), sequence (Q99549 whole entry, looked up): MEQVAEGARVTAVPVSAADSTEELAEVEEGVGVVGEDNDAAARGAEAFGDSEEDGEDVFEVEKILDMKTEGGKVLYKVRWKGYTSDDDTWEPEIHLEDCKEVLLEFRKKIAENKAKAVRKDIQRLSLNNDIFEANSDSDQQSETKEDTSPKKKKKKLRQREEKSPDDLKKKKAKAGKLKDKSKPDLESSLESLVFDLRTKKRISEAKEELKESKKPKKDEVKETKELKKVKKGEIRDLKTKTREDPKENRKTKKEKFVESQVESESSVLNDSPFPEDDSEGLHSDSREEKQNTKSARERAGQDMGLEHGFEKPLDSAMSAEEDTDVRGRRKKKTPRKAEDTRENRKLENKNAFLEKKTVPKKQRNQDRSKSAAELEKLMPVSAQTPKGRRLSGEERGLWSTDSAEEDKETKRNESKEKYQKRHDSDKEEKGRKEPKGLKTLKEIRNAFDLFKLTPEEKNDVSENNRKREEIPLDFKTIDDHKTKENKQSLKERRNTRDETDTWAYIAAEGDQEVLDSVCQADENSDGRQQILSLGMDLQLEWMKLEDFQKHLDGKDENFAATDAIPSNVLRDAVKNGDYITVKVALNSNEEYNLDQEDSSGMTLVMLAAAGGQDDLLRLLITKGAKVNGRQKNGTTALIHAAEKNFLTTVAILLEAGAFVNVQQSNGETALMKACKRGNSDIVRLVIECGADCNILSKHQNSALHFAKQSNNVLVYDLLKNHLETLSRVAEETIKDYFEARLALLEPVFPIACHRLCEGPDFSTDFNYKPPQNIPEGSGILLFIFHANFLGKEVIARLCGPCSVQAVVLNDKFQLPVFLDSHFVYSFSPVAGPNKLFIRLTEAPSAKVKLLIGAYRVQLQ
Tumor susceptibility gene 101 protein (Homo sapiens), sequence (Q99816 whole entry, looked up, the tested form may be a part): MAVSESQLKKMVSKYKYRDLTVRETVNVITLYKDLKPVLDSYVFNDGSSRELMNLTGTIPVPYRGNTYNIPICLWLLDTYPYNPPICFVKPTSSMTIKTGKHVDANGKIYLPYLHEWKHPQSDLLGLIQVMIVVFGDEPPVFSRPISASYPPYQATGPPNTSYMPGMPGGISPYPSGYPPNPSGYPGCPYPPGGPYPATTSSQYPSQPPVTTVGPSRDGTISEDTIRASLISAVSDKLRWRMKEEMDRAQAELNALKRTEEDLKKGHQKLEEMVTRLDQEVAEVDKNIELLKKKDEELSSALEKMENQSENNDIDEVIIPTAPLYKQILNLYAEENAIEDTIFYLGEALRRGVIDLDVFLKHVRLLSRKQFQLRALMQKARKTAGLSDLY
DNA polymerase III PolC-type (Bacillus subtilis (strain 168)), sequence (P13267 whole entry, looked up): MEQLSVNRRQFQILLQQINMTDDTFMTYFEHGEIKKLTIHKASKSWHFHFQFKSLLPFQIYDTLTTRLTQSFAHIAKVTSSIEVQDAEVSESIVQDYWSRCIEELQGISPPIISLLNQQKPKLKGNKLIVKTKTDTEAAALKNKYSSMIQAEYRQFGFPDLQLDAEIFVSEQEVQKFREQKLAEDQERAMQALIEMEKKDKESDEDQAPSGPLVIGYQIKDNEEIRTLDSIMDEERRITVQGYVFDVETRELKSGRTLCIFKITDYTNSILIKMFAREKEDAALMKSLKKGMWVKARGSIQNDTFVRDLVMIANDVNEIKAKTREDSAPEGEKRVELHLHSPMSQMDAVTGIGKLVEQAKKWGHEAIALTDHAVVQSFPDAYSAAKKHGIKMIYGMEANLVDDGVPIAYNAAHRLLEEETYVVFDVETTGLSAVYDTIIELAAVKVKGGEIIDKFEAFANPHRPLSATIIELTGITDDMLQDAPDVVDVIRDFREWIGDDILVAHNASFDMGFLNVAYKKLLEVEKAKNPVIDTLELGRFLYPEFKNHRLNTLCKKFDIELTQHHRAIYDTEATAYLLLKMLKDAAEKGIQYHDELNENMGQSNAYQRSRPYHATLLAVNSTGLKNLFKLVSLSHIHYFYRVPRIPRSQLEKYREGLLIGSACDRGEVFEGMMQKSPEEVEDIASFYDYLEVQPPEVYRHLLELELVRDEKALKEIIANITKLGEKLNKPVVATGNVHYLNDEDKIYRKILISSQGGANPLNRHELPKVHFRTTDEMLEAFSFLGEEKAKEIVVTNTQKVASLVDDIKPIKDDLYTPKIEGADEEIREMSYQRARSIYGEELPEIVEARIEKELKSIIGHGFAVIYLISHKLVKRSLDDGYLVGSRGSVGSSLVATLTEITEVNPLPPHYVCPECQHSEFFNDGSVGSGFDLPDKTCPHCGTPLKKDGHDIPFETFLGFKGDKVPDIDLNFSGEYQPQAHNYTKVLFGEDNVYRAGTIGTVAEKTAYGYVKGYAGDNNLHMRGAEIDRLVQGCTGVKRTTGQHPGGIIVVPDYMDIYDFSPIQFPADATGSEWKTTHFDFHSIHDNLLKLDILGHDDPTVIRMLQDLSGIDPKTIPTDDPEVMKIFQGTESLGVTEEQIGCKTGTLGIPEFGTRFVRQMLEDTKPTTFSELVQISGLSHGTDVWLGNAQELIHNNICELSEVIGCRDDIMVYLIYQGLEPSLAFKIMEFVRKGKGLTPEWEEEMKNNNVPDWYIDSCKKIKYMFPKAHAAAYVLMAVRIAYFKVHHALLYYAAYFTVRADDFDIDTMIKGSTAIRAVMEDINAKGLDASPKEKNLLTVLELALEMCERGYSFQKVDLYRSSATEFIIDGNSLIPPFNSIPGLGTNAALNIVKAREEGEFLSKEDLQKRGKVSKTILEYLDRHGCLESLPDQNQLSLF
Thioredoxin reductase 1, cytoplasmic (Rattus norvegicus), sequence (O89049 whole entry, looked up): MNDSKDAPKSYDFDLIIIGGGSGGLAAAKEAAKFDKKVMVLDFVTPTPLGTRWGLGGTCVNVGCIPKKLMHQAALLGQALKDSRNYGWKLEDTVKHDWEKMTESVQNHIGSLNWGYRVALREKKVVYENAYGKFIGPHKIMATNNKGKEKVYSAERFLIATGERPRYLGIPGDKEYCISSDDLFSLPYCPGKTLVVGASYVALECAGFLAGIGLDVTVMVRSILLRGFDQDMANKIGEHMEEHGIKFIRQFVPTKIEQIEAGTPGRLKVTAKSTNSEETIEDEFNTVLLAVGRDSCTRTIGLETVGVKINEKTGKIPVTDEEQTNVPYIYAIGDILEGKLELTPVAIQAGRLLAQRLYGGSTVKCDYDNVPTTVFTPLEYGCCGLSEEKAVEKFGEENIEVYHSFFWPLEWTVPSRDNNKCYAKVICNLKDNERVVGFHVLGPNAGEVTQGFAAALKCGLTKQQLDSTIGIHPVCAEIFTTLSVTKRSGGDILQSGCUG
Chromobox protein homolog 1 (Homo sapiens), sequence (P83916 whole entry, looked up): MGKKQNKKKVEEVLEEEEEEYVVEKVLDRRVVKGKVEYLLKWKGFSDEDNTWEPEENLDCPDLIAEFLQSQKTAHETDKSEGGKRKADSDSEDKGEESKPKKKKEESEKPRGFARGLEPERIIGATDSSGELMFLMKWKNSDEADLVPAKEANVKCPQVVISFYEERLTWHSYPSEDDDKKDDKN
Methanococcus maripaludis chaperonin (MmCpn), sequence (Q6LX38 1-543): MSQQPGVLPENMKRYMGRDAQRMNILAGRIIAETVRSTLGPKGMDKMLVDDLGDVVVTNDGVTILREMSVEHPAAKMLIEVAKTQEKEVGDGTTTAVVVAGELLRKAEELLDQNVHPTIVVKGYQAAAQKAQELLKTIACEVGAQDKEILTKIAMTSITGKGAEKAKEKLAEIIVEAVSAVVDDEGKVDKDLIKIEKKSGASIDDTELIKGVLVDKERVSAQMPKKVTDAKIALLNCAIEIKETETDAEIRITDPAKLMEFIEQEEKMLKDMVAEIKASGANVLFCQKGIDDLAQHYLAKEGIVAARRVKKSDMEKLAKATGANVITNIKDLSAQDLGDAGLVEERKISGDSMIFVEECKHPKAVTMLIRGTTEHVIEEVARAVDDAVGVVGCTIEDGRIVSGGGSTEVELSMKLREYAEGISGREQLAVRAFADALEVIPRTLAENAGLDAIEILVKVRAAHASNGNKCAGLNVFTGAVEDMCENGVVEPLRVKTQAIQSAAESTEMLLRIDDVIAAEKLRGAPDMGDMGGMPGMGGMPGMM
Thyrotropin receptor (Homo sapiens), sequence (P16473 whole entry, looked up): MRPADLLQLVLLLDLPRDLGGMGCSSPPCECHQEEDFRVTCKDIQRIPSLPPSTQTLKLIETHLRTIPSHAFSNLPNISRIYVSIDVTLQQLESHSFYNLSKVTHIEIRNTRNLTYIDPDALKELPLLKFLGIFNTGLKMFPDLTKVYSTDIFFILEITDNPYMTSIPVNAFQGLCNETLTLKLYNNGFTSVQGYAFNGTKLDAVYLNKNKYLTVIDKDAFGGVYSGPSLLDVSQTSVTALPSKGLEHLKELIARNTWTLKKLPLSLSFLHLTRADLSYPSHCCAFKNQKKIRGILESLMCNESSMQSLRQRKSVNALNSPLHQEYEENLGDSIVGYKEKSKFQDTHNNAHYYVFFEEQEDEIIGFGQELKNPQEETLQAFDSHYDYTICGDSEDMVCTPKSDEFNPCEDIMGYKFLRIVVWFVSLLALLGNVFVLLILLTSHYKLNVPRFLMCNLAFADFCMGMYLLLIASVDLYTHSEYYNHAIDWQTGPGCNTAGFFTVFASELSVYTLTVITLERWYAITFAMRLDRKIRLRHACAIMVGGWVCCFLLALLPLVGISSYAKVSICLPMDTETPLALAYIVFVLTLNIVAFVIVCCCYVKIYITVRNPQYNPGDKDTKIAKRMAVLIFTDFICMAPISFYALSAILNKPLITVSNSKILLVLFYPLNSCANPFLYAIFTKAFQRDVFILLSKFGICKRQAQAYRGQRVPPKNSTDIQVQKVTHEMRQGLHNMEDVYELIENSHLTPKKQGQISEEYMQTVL

On to `COc1nc(C)nc(Cl)c1NC1=NCCN1`, for which the Potency result in [1], in [2], in [4], in test [6], in [7] and in test [8] was “inactive” throughout. Besides, the Potency result in test [10], in test [11], in test [12], in test [13], in test [17] and in test [18] was “inactive” throughout. Further, the Potency result in test [19] is “inactive”. Besides, the outcome in [3], in test [5], in test [9], in test [14], in test [15] and in test [16] was inactive.

Consider `COc1ccc2[nH]cc(CCNC(C)=O)c2c1`, for which the Potency entry in test [1], in [2], in [4], in test [7], in test [8] and in test [10] was “inactive” in each case. Besides, the Potency result in [11], in test [12], in test [13], in test [17], in [18] and in test [19] was “inactive” in each case. Also, the call in test [3], in test [5], in [9], in test [14], in [15] and in [16] was inactive.

Take `CCOC(=O)C(C)(C)Oc1ccc(Cl)cc1`: the Potency entry in test [1], in [2], in test [4], in [7], in [10] and in test [11] was “inactive” each time. Also, the Potency result in [12], in test [13], in test [17], in [18] and in [19] was “inactive” each time. Also, the compound was classed as inactive in [3], in [5], in test [9], in test [14], in test [15] and in test [16].

`CC[N+](CC)(CC)CCOc1cccc(OCC[N+](CC)(CC)CC)c1OCC[N+](CC)(CC)CC`: the Potency result in test [1], in test [2], in [4], in test [11], in [17] and in test [18] was “inactive” throughout. Moreover, in [19], the Potency result was “inactive”. Besides, the call in test [3], in test [5], in test [9], in [14], in [15] and in [16] was inactive.

`Nc1ccn([C@H]2CC[C@@H](CO)O2)c(=O)n1`: the Potency entry in [1], in test [2], in [4], in [6], in [7] and in [11] was “inactive” throughout. For the same compound, the Potency entry in test [12], in test [13], in [17], in test [18] and in test [19] was “inactive” throughout. The result in test [3], in [5], in [9], in test [14], in test [15] and in test [16] was inactive.

With `NC(=O)NO`, the Potency entry in test [1], in [2], in [4], in test [6], in test [7] and in [10] was “inactive” throughout. In addition, the Potency result in test [11], in test [12], in test [13], in [17], in [18] and in test [19] was “inactive” each time. The outcome in test [3], in [5], in [14], in test [15] and in test [16] was inactive.

For `CCCCc1oc2ccccc2c1C(=O)c1cc(I)c(OCCN(CC)CC)c(I)c1`, the Potency result in test [1], in [2], in test [4], in test [10], in [11] and in test [12] was “inactive” throughout. The Potency result in test [17] and in test [18] was “inactive” in each case. Moreover, the result in test [3], in test [5], in test [9], in test [14], in test [15] and in test [16] was inactive. In addition, the figures for the Potency in test [7], in test [8] and in [13] were 8.28 µM (active), 9.28 µM (active) and 44.7 µM (active), respectively.
